PubChem BioAssay (NCI)
The panel holds about 83,000 compounds, 20% with a hit somewhere; the sample as a whole holds those more often.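 Note: values are percent growth. 100 is the growth of untreated cells, values between 100 and 0 indicate rising inhibition; between -100 and 0 indicates cell death.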 Active and inactive are the calls of the source. How the source made its calls: active means growth percent below 10; inactive means the rest.

Key:
Test in all cases: NCI-60 one-dose screen, 48 h (100 = growth as untreated, 0 = no growth, -100 = all killed)
Conditions in all cases: 10 µM unless noted
[1] = tested on: HCT-15 colon
[2] = tested on: HT29 colon
[3] = tested on: SNB-75 CNS
[4] = tested on: SNB-19 CNS
[5] = tested on: U251 CNS
[6] = tested on: PC-3 prostate
[7] = tested on: SK-MEL-5 melanoma
[8] = tested on: UACC-62 melanoma
[9] = tested on: LOX IMVI melanoma
[10] = tested on: SK-MEL-28 melanoma
[11] = tested on: SK-MEL-2 melanoma
[12] = tested on: EKVX NSCLC
[13] = tested on: SN12C renal
[14] = tested on: UO-31 renal
[15] = tested on: TK-10 renal
[16] = tested on: ACHN renal
[17] = tested on: A498 renal
[18] = tested on: CCRF-CEM leukemia
[19] = tested on: MOLT-4 leukemia

Measured: growth

CCCCn1c(-c2cccc(OC)c2)nc2cc(OC)c(OC)cc2c1=O
active: [18] -22.6%
inactive: [1] 103% | [2] 110% | [3] 96.1% | [4] 89.7% | [5] 96.3% | [6] 108% | [7] 97.1% | [8] 83.6% | [9] 89.2% | [10] 109% | [11] 101% | [12] 70.8% | [13] 98.1% | [14] 80.6% | [15] 215% | [16] 97.8% | [17] 110% | [19] 69.8%

O=C(N/N=C1\SCC(=O)N1c1ccccc1)c1cc(-c2cc3ccccc3o2)nn1-c1ccccc1
active: [18] -84.9%
inactive: [1] 106% | [2] 107% | [3] 101% | [4] 104% | [5] 103% | [6] 86.9% | [7] 101% | [8] 134% | [9] 107% | [10] 110% | [11] 103% | [12] 96.7% | [13] 122% | [14] 118% | [15] 112% | [16] 91% | [17] 103% | [19] 87%

COc1ccc(-c2cc(-c3nnc(SC/C(=N\O)c4ccccc4)n3-c3ccccc3)c3ccccc3n2)cc1
inactive: [1] 107% | [2] 99.5% | [3] 100% | [4] 105% | [5] 101% | [6] 93.6% | [7] 108% | [8] 97.6% | [9] 95.7% | [10] 113% | [11] 95.2% | [12] 103% | [13] 105% | [14] 75.3% | [15] 123% | [16] 106% | [17] 109% | [18] 103% | [19] 98.4%

C=C1C(=O)O[C@H]2[C@H]1CC/C(COC(=O)c1cc(OC)c(OC)c(OC)c1)=C\CC[C@@]1(C)O[C@@H]21
active: [1] -42.8% | [2] -80.2% | [5] 9.17% | [7] -23.8% | [8] -50.7% | [9] -94.9% | [10] -36.5% | [11] -39.4% | [12] -70.6% | [13] -5.94% | [14] -99% | [15] -64.4% | [16] -87.7% | [18] -22% | [19] -14.8%
inactive: [3] 45.9% | [4] 30.5% | [6] 18.6% | [17] 59.8%

CCC1S/C(=N\N=C(/C)c2cccs2)N(c2ccccc2)C1=O (stereo not given)
active: [18] -39.5%
inactive: [1] 99% | [2] 91% | [3] 110% | [4] 114% | [5] 105% | [6] 98.4% | [7] 84.4% | [8] 117% | [9] 105% | [10] 118% | [11] 141% | [12] 105% | [13] 135% | [14] 110% | [15] 114% | [16] 113% | [17] 108% | [19] 63.9%

CN(C)C(=O)Nc1nc2cc(Cl)c(Cl)cc2[nH]1
inactive: [1] 26.1% | [3] 14.7% | [4] 27% | [5] 25.6% | [6] 18.9% | [7] 19% | [8] 23.1% | [9] 47.8% | [10] 73.4% | [12] 57.7% | [13] 51% | [14] 20.4% | [15] 30.7% | [16] 52.6% | [17] 46.7% | [18] 10.3%
active: [2] 5.63% | [11] -14.7% | [19] 8.26%

CC(C(=O)O)N1C(N)=NNC1c1ccccc1O (stereo not given)
inactive: [1] 68.4% | [2] 99.3% | [3] 74.4% | [4] 88.5% | [5] 85.9% | [6] 83.3% | [7] 85.5% | [8] 81.9% | [9] 78.3% | [10] 106% | [11] 99.7% | [12] 50.6% | [13] 93.4% | [14] 66.3% | [15] 148% | [16] 87.3% | [17] 98.8% | [18] 82.7% | [19] 68.1%

COc1cc(NC(C)CCCN2C(=O)c3ccccc3C2=O)c2ncccc2c1OC (stereo not given)
active: [18] -26.9% | [19] -67.5%
inactive: [1] 94.1% | [2] 101% | [3] 84.8% | [4] 94.1% | [5] 107% | [6] 71.3% | [7] 84.3% | [8] 90.1% | [9] 79.2% | [10] 105% | [11] 94.8% | [12] 69% | [13] 109% | [14] 59.4% | [15] 93.6% | [16] 97.9% | [17] 104%

C=C1C(=O)O[C@H]2[C@H]1CC/C(CNC(=O)/C1=C/CC[C@@]3(C)O[C@H]3[C@H]3OC(=O)C(=C)[C@@H]3CC1)=C\CC[C@@]1(C)O[C@@H]21
inactive: [1] 93.7% | [2] 95.4% | [3] 86.3% | [4] 97.6% | [5] 94.2% | [6] 99% | [7] 97.2% | [8] 85.1% | [9] 88.2% | [10] 96.2% | [11] 88.7% | [12] 86.2% | [13] 96.7% | [14] 95.5% | [15] 102% | [16] 97.6% | [17] 94.6% | [18] 42.6% | [19] 93.5%

COc1cc(/C=C/C(=O)c2c(C)[n+]([O-])c3ccccc3[n+]2[O-])ccc1O
inactive: [1] 93.5% | [2] 161% | [3] 162% | [4] 111% | [5] 90.8% | [6] 90.6% | [7] 81.6% | [8] 110% | [9] 92.6% | [10] 117% | [11] 83.8% | [12] 84.5% | [13] 101% | [14] 80.4% | [15] 55.9% | [16] 95.4% | [17] 101% | [18] 124% | [19] 126%

N#Cc1c(N)nc2c(c1N)C(c1ccc(Cl)cc1)C1=C(CCCC1=O)N2c1sc2c(c1C#N)CCCC2 (stereo not given)
active: [18] -34%
inactive: [1] 102% | [2] 81.2% | [3] 91.4% | [4] 92.4% | [5] 99.7% | [6] 89% | [7] 98.6% | [8] 88.3% | [9] 81.5% | [10] 96.6% | [11] 95.8% | [12] 93.7% | [13] 95.4% | [14] 95.9% | [15] 89.2% | [16] 96.8% | [17] 100% | [19] 90%

Cc1nssc1=S
inactive: [1] 104% | [2] 102% | [3] 92.3% | [4] 96.5% | [5] 102% | [6] 88.2% | [7] 108% | [8] 104% | [9] 89.4% | [10] 101% | [11] 88.6% | [12] 96.5% | [13] 118% | [14] 87.9% | [15] 96.4% | [16] 109% | [17] 147% | [18] 92.2% | [19] 99.8%

CC1=C[S+](c2ccccc2)c2cccc3cc4ccccc4c1c23 (stereo not given)
active: [1] 7.56% | [2] 0.469% | [3] -91.1% | [4] -93.6% | [5] -81% | [6] 1.38% | [7] -86.7% | [8] -85.2% | [9] 8.36% | [11] -65.2% | [12] -1.91% | [13] -60.2% | [14] -39.5% | [15] 2.15% | [18] 4.35% | [19] -23.5%
inactive: [10] 11.5% | [16] 15.3% | [17] 27.5%

N#CC(C#N)=C(C#N)c1c[nH]c2ccccc12
inactive: [1] 73.3% | [2] 80.4% | [3] 79.6% | [4] 92.9% | [5] 86.3% | [6] 73.1% | [7] 92.8% | [8] 82.9% | [9] 82.3% | [10] 108% | [11] 90.9% | [12] 73% | [13] 79% | [14] 63.9% | [15] 98.9% | [16] 73.4% | [17] 101% | [18] 65.5% | [19] 75.7%

OCc1cnccc1NC12CC3CC(CC(C3)C1)C2
inactive: [1] 103% | [2] 88.7% | [3] 105% | [4] 101% | [5] 98.9% | [6] 102% | [7] 98.3% | [8] 104% | [9] 96.7% | [10] 105% | [11] 95.1% | [12] 103% | [13] 105% | [14] 90.1% | [15] 99.1% | [16] 101% | [17] 94.7% | [18] 95.9% | [19] 88.8%
